In PubChem BioAssay (EPA / NIEHS):
Active and inactive are the calls of the source. Rule for the calls: active = hit-call score of the fitted dose curve at least 0.9, where 1 is the maximum; inactive = score below 0.9.

Experiments:
[1] = CEETOX_H295R_ESTRONE: CeeTox H295R High-throughput Steroidogenesis Assay for Estrone (AID 2283441); details: actives raise or lower the signal;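 note: estrone secreted into medium measured by LC-MS/MS after dansyl derivatization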
Procedure, shortened: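 Forskolin-stimulated H295R cells are treated 48 h with chemical, and estrone in the medium is measured by LC-MS/MS. Activity is fitted in both directions relative to DMSO controls, with chemicals diluted until MTT viability reaches at least 70%.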

[2] = CEETOX_H295R_PROG: CeeTox H295R High-throughput Steroidogenesis Assay for Progesterone (PROG) (AID 2283442); details: actives raise or lower the signal;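 for AC50: human H295R adrenal cells primed with 10 µM forskolin before dosing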
Procedure, shortened: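 H295R human adrenal cells were prestimulated with 10 uM forskolin for 48 h, then exposed to test chemical (0.1% DMSO final) for 48 h. Medium progesterone was MTBE-extracted and quantified by HPLC-MS/MS, with bidirectional fitting against DMSO.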

[3] = read-out: Tumor necrosis factor receptor superfamily member 6 (Homo sapiens) (UniProt P25445); test: LTEA_HepaRG_FAS: Life Technologies and Expression Analysis (LTEA) Assay for Fas cell surface death receptor (FAS) using HepaRG (AID 2283447); details: mRNA level, 48 h; actives raise or lower the signal
Procedure, shortened: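 Differentiated human HepaRG cells, pre-cultured 48 h, were exposed in duplicate for 48 h to 8-point half-log concentrations (top 100 uM, 0.5% DMSO) in serum-free induction medium; FAS mRNA measured by qRT-PCR, normalized to ACTB/GAPDH/POLR2A, bidirectional fit versus DMSO.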

[4] = read-out: Cyclin Dependent Kinase Inhibitor 1A (CDKN1A), CDKN1A (gene 1026); test: LTEA_HepaRG_CDKN1A: Life Technologies and Expression Analysis (LTEA) Assay for Cyclin Dependent Kinase Inhibitor 1A (CDKN1A) using HepaRG (AID 2283450); details: mRNA level, 48 h; actives raise or lower the signal
Procedure, shortened: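 Differentiated human HepaRG cells, pre-cultured 48 h, were exposed in duplicate for 48 h in serum-free induction medium to eight half-log concentrations up to 100 uM (0.5% DMSO). CDKN1A mRNA was measured by qRT-PCR, normalized to ACTB/GAPDH/POLR2A, bidirectionally fitted versus DMSO.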

[5] = read-out: Cyclin D1 (CCND1), CCND1 (gene 595); test: LTEA_HepaRG_CCND1: Life Technologies and Expression Analysis (LTEA) Assay for Cyclin D1 (CCND1) using HepaRG (AID 2283451); details: mRNA level, 48 h; actives raise or lower the signal
Procedure, shortened: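 Differentiated human HepaRG cells in serum-free induction medium were exposed 48 h to eight half-log concentrations up to 100 uM in 0.5% DMSO; mRNA quantified by TaqMan qRT-PCR, normalized to ACTB, GAPDH, POLR2A, fitted bidirectionally versus DMSO.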

[6] = read-out: catalase (CAT), CAT (gene 847); test: LTEA_HepaRG_CAT: Life Technologies and Expression Analysis (LTEA) Assay for catalase (CAT) using HepaRG (AID 2283452); details: mRNA level, 48 h; actives raise or lower the signal
Procedure, shortened: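 Differentiated HepaRG cells in serum-free induction medium were dosed 48 h in duplicate, eight half-log concentrations from 100 uM in 0.5% DMSO. Transcript measured by TaqMan qRT-PCR, normalised to ACTB/GAPDH/POLR2A, fitted bidirectionally against DMSO.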

[7] = read-out: flavin-containing dimethylaniline monooxygenases 3 (FMO3), FMO3 (gene 2328); test: LTEA_HepaRG_FMO3: Life Technologies and Expression Analysis (LTEA) Assay for flavin-containing dimethylaniline monooxygenases 3 (FMO3) using HepaRG (AID 2283453); details: mRNA level, 48 h; actives raise or lower the signal
Experimental: (§1) LTEA_HepaRG is a cell based, multiplexed-readout assay that uses HepaRG, a human liver cell line, with measurements taken at 48 hours after chemical dosing on a 96-well plate.LTEA_HepaRG_FMO3 is one of 102 assay component(s) measured in the LTEA HepaRG cell culture assay. It is a marker of NR mediated metabolism.Data from the assay component LTEA_HepaRG_FMO3 was analyzed into 1 endpoint. This assay endpoint, LTEA_HepaRG_FMO3, was analyzed with bidirectional fitting relative to DMSO as the negative control and baseline of activity. Using a type of inducible reporter, measures of mRNA induction for gain or loss-of-signal activity can be used to understand regulation of transcription factor activity. To generalize the intended target to other relatable targets, this assay endpoint is annotated to the oxidoreductase intended target family, where the subfamily is dioxygenase.
A total of 1060 chemcials from the ToxCast library were tested in eight-point concentration-response experiments. Cell culture and cytotoxicity assays were conducted at Thermo Fisher Scientific's Custom Services facility (Madison, WI). A single lot of human HepaRG cells (Thermo Fisher Scientific, Frederick, MD) was used for the cell culture experiments. 96-well format collagen type I coated plates of human HepaRG cells were prepared using established methods. Briefly, cryopreserved HepaRG cells were thawed, plated at a density of approximately 100,000 cells/well in HepaRG Thaw, Plate, and General Purpose media (HPRG770, Thermo Fisher Scientific), and incubated for 48 hours. […] Fluidigm's 96.96 Dynamic ArrayTM (Fluidigm, Amsterdam, the Netherlands) technology was used for gene expression analyses by quantitative reverse transcription polymerase chain reaction (qRT-PCR, performed by Quintiles/Expression Analysis, Durham, NC)89. […]

[8] = read-out: Cytochrome P450 (CYP1A1), CYP1A1 (gene 1543); test: LTEA_HepaRG_CYP1A1: Life Technologies and Expression Analysis (LTEA) Assay for Cytochrome P450 (CYP1A1) using HepaRG (AID 2283454); details: mRNA level, 48 h; actives raise or lower the signal
Procedure, shortened: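 Differentiated HepaRG cells in serum-free induction medium were exposed in duplicate for 48 h to eight half-log concentrations up to 100 uM in 0.5% DMSO. CYP1A1 mRNA was quantified by TaqMan qRT-PCR, normalized to ACTB, GAPDH and POLR2A.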

[9] = read-out: Fatty acid synthase (Homo sapiens) (UniProt P49327); test: LTEA_HepaRG_FASN: Life Technologies and Expression Analysis (LTEA) Assay for Fatty Acid Synthase (FASN) using HepaRG (AID 2283448); details: mRNA level, 48 h; actives raise or lower the signal
Procedure, shortened: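 HepaRG, 48 h exposure, 8-pt half-log series top 100 uM, 0.5% DMSO vehicle, duplicates. Readout: FASN transcript by Fluidigm qRT-PCR; housekeeping-normalized; bidirectional curve fit vs DMSO baseline.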

[10] = read-out: Cyclin D2 (CCND2), CCND2 (gene 894); test: LTEA_HepaRG_CCND2: Life Technologies and Expression Analysis (LTEA) Assay for Cyclin D2 (CCND2) using HepaRG (AID 2283449); details: mRNA level, 48 h; actives raise or lower the signal;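 note: CCND2 transcript measured by TaqMan qRT-PCR and normalised to three housekeeping genes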
Experimental: as §1, with “plate.LTEA_HepaRG_CCND2” for “plate.LTEA_HepaRG_FMO3”, “Cell proliferation, survival, death.Data” for “NR mediated metabolism.Data”, “LTEA_HepaRG_CCND2” for “LTEA_HepaRG_FMO3”, “LTEA_HepaRG_CCND2,” for “LTEA_HepaRG_FMO3,”, “cell cycle” for “oxidoreductase”, “Cell proliferation, survival, death.” for “dioxygenase.”
A total of 1060 chemcials from the ToxCast library were tested in eight-point concentration-response experiments. […] Fluidigm's 96.96 Dynamic ArrayTM (Fluidigm, Amsterdam, the Netherlands) technology was used for gene expression analyses by quantitative reverse transcription polymerase chain reaction (qRT-PCR, performed by Quintiles/Expression Analysis, Durham, NC)89. […]

Sequence of Fatty acid synthase (Homo sapiens) (P49327 whole entry, looked up): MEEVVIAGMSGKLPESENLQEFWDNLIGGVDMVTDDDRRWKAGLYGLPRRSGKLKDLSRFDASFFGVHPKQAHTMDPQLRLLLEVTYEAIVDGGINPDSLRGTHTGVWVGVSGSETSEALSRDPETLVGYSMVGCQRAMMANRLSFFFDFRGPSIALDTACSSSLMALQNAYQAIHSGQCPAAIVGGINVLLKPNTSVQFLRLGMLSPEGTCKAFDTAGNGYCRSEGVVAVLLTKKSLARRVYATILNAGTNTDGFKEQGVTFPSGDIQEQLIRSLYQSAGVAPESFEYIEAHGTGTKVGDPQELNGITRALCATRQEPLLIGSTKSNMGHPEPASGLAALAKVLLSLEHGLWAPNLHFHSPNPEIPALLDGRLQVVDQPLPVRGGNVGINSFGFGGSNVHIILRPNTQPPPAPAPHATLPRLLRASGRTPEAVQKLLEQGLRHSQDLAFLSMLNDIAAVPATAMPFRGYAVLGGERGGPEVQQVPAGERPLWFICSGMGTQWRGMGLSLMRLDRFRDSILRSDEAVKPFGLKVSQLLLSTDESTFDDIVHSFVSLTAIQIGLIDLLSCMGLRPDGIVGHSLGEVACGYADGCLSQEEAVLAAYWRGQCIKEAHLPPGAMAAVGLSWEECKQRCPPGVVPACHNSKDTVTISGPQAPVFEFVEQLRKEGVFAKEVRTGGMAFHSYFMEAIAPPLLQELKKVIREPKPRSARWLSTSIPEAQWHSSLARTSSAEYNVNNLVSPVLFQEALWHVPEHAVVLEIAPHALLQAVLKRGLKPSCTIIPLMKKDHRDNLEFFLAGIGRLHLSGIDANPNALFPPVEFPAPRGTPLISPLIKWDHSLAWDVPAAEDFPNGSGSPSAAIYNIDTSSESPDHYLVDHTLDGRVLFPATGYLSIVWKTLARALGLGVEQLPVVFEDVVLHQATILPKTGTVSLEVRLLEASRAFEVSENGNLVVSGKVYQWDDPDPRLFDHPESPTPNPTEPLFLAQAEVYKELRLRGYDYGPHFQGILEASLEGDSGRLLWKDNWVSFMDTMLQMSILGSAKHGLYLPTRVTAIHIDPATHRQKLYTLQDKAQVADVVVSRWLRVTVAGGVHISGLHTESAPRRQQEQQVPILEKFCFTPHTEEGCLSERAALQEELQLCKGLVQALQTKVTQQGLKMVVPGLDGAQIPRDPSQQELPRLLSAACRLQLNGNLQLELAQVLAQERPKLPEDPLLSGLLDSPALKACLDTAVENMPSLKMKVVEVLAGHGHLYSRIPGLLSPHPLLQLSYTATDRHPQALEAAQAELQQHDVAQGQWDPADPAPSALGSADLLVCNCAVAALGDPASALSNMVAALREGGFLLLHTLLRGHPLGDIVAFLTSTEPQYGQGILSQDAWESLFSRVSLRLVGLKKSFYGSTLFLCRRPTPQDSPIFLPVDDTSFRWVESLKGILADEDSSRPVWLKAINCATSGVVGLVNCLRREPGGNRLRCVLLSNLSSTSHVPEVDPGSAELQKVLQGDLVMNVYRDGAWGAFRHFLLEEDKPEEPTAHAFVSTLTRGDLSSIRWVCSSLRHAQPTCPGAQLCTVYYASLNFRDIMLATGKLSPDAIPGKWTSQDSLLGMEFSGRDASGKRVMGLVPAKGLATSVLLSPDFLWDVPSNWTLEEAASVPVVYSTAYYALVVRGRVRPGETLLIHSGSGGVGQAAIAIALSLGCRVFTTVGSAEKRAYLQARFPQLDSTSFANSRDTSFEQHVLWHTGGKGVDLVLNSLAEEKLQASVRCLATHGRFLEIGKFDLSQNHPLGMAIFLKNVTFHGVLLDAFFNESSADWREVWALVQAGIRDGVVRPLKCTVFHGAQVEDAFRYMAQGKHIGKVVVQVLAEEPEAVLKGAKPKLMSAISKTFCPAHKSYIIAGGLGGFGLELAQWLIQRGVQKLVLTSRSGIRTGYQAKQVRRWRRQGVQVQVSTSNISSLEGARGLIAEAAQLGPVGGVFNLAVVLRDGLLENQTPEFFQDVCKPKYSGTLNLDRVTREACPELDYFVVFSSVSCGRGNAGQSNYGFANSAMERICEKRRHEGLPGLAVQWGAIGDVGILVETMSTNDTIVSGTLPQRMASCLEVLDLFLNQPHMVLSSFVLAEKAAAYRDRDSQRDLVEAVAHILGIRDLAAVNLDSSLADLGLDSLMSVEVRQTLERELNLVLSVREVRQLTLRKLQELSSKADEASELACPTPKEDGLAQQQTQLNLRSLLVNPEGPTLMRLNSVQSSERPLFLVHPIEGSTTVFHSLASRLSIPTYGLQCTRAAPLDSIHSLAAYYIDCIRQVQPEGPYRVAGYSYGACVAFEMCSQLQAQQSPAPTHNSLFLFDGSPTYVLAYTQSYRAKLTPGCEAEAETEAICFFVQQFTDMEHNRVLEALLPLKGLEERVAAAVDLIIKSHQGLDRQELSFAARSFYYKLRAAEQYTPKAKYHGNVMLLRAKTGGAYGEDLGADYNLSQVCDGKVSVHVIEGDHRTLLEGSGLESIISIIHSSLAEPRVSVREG

Structure (SMILES): CCN1CN(CC)CN(CC)C1
- outcome [1]: inactive
- outcome [2]: inactive

Structure (SMILES): C=C[C@@]1(C)CC(=O)[C@]2(O)[C@@]3(C)[C@@H](O)CCC(C)(C)[C@@H]3[C@H](O)[C@H](OC(C)=O)[C@@]2(C)O1
- AC50 [1]: 0.719 µM (active)
- outcome [2]: inactive

Structure (SMILES): CN(C)c1ccc2nc3ccc(=[N+](C)C)cc-3sc2c1
- outcome [1]: inactive
- AC50 [2]: 0.617 µM (active)

Structure (SMILES): COc1ccc(C(=O)c2ccccc2)c(O)c1
- outcome [1]: inactive
- outcome [2]: inactive

Structure (SMILES): CC(C)(c1ccccc1)c1ccc(Nc2ccc(C(C)(C)c3ccccc3)cc2)cc1
- AC50 [2]: 1.84 µM (active)

Structure (SMILES): Cc1ccc([N+](=O)[O-])cc1N
- AC50 [2]: 30.2 µM (active)
- outcome [3]: inactive
- outcome [4]: inactive
- outcome [5]: inactive
- outcome [6]: inactive
- outcome [7]: inactive
- AC50 [8]: 25 µM (active)

Structure (SMILES): C=CC(=O)OCCCCCCOC(=O)C=C
- outcome [1]: inactive
- outcome [2]: inactive

Structure (SMILES): COc1ccc(-c2coc3cc(O)cc(O)c3c2=O)cc1
- outcome [1]: inactive
- AC50 [2]: 1.81 µM (active)

Structure (SMILES): CC(C)(C)NC(=O)[C@H]1CC[C@H]2[C@@H]3CC[C@H]4NC(=O)C=C[C@]4(C)[C@H]3CC[C@]12C
- AC50 [2]: 1.57 µM (active)

Structure (SMILES): Nc1ccc(C(=O)O)cc1
- outcome [3]: inactive
- outcome [9]: inactive
- outcome [10]: inactive
- outcome [4]: inactive
- outcome [5]: inactive
- outcome [6]: inactive
- outcome [7]: inactive
- AC50 [8]: 77 µM (active)

Structure (SMILES): CCOC(=O)C1=NN(c2ccc(Cl)cc2Cl)C(C)(C(=O)OCC)C1 (stereo not drawn)
- outcome [1]: inactive
- outcome [2]: inactive

Structure (SMILES): C1CNCCN1
- outcome [3]: inactive
- outcome [9]: inactive
- outcome [10]: inactive
- outcome [4]: inactive
- outcome [5]: inactive
- outcome [6]: inactive
- outcome [7]: inactive
- AC50 [8]: 73.1 µM (active)

Structure (SMILES): O=C(OCc1ccccc1)c1ccc(O)cc1
- AC50 [1]: 37.5 µM (active)
- AC50 [2]: 24.6 µM (active)

Structure (SMILES): O=C(O)c1cc(O)c2ccccc2c1O
- outcome [1]: inactive
- AC50 [2]: 0.5 µM (active)
